# Assay results reported in publication PMC7862700, “An all-to-all approach to the identification of sequence-specific readers for epigenetic DNA modifications on cytosine”.
# Tests used:
# Experiment in all cases: DAPPL (digital affinity profiling via proximity ligation, sequencing); 10 mM Tris-HCl pH 7.5, 50 mM NaCl, 1 mM DTT, 4% glycerol, room temperature, 30 min; GST-TFs on glutathione beads, 16-mer random dsDNA library, 0.1% formaldehyde crosslink after washing; high values mean tight binding
# FEV = target: T1, FEV (Homo sapiens, UniProt Q99581 1-238); details: protein: recombinant; tags: N-terminal GST; dsDNA, one strand shown
# T1 sequence: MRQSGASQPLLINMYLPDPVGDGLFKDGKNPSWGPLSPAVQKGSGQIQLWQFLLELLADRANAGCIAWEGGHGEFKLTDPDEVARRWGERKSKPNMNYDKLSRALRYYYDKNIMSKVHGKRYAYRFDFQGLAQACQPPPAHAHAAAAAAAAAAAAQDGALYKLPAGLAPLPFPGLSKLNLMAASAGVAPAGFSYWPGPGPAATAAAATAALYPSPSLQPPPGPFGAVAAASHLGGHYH
# Outline: (§1)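 Binding signal is each hexamer's read frequency for a factor divided by its frequency in the tag-only sample. The factors were GST-fused human transcription factors from yeast, captured on glutathione beads, DNA-barcoded and pooled with that sample. Pools were incubated with 200 nmole of a random double-stranded 16-mer DNA library in Tris/NaCl/DTT/glycerol buffer at room temperature for 30 min, then washed, crosslinked with 0.1% formaldehyde, proximity-ligated with BsaI/T4 ligase (1 h, 37 °C), PCR-amplified and sequenced on an Illumina NextSeq500.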
# ETV5 = ETV5 (Homo sapiens, UniProt P41161 1-510); details: protein: recombinant; tags: N-terminal GST; dsDNA, one strand shown
# Outline: as §1
# HSF1 = HSF1 (Homo sapiens, UniProt Q00613 1-529); details: protein: recombinant; tags: N-terminal GST; chain copies: 3; dsDNA, one strand shown
# Outline: as §1
# SPIC = target: T2, SPIC (Homo sapiens, UniProt Q8N5J4 1-248); details: protein: recombinant; tags: N-terminal GST; dsDNA, one strand shown
# T2 sequence: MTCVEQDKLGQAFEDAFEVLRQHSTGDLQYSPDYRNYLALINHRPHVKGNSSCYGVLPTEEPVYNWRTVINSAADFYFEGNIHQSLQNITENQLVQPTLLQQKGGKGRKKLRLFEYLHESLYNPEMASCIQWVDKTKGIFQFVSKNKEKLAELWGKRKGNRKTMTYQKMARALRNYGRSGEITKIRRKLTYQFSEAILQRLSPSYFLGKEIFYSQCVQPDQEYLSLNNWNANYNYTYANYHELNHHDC
# Outline: as §1
# ELF4 = ELF4 (Homo sapiens, UniProt Q99607 1-663); details: protein: recombinant; tags: N-terminal GST; dsDNA, one strand shown
# Outline: as §1
# ELK4 = target: T3, ELK4 (Homo sapiens, UniProt P28324-2 1-405); details: protein: recombinant; tags: N-terminal GST; dsDNA, one strand shown
# T3 sequence: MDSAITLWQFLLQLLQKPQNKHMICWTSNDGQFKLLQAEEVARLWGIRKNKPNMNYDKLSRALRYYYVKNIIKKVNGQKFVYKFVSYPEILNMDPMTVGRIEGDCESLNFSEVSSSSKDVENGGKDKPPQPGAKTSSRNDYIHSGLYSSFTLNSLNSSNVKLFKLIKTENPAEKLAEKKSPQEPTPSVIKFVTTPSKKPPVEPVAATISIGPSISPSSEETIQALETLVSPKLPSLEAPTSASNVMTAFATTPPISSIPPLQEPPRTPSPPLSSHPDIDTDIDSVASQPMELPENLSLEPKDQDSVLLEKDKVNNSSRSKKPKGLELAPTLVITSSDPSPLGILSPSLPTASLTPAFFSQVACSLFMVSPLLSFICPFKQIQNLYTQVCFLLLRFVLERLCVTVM
# Outline: as §1
# ETV2 = target: T4, ETV2 (Homo sapiens, UniProt O00321 1-342); details: protein: recombinant; tags: N-terminal GST; dsDNA, one strand shown
# T4 sequence: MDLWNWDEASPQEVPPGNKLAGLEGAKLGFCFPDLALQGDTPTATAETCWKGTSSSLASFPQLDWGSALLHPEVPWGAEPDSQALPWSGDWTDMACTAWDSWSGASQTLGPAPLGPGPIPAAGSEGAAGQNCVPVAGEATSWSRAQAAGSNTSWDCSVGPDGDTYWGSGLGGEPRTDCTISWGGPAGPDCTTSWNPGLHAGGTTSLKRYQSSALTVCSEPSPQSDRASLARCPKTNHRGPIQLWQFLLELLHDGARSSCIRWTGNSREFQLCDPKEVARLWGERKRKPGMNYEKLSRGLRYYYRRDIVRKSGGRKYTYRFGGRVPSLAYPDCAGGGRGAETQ
# Outline: as §1
# ELF3 = target: T5, ELF3 (Homo sapiens, UniProt P78545 1-371); details: protein: recombinant; tags: N-terminal GST; dsDNA, one strand shown
# T5 sequence: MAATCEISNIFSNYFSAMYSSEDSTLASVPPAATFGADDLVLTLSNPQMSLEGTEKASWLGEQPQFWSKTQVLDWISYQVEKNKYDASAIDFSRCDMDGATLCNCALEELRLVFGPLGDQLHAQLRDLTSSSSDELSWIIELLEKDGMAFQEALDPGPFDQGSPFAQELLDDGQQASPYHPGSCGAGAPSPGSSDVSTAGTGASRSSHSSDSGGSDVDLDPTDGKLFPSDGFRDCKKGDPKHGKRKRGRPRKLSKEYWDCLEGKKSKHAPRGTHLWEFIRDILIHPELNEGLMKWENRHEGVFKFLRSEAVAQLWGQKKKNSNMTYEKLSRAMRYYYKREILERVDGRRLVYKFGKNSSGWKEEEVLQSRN
# Outline: as §1
# CRX = CRX (Homo sapiens, UniProt O43186 1-299); details: protein: recombinant; tags: N-terminal GST; dsDNA, one strand shown
# Outline: as §1
# ETV1 = ETV1 (Homo sapiens, UniProt P50549 1-477); details: protein: recombinant; tags: N-terminal GST; dsDNA, one strand shown
# Outline: as §1
# ERF = target: T6, ERF (Homo sapiens, UniProt P50548 1-548); details: protein: recombinant; tags: N-terminal GST; dsDNA, one strand shown
# T6 sequence: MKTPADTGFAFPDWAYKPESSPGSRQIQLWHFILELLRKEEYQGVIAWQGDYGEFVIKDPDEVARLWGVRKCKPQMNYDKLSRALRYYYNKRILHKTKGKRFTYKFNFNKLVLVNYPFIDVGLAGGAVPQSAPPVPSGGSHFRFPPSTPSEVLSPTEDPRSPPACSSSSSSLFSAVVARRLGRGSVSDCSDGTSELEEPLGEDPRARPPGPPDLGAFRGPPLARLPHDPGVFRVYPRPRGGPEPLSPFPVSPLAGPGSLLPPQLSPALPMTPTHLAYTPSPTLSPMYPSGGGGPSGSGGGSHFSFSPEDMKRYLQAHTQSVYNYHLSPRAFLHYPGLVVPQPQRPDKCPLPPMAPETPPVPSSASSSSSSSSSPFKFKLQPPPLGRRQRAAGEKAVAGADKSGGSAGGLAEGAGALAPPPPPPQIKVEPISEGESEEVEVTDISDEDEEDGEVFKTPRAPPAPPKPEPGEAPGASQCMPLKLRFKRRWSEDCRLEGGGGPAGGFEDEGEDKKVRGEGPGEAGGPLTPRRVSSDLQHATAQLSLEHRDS
# Outline: as §1
# ETV3L = target: T7, ETV3L (Homo sapiens, UniProt Q6ZN32 1-361); details: protein: recombinant; tags: N-terminal GST; dsDNA, one strand shown
# T7 sequence: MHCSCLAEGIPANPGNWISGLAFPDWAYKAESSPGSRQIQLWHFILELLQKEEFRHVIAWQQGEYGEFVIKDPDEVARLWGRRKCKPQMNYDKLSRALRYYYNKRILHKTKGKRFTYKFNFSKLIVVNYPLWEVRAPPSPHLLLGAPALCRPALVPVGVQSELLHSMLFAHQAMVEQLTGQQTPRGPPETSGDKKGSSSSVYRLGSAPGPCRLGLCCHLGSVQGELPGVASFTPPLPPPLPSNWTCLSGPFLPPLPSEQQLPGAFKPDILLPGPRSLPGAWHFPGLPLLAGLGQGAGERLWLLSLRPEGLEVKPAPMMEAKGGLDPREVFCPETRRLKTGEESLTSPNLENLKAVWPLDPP
# Outline: as §1
# ETS2 = target: T8, ETS2 (Homo sapiens, UniProt P15036 1-469); details: protein: recombinant; tags: N-terminal GST; dsDNA, one strand shown
# T8 sequence: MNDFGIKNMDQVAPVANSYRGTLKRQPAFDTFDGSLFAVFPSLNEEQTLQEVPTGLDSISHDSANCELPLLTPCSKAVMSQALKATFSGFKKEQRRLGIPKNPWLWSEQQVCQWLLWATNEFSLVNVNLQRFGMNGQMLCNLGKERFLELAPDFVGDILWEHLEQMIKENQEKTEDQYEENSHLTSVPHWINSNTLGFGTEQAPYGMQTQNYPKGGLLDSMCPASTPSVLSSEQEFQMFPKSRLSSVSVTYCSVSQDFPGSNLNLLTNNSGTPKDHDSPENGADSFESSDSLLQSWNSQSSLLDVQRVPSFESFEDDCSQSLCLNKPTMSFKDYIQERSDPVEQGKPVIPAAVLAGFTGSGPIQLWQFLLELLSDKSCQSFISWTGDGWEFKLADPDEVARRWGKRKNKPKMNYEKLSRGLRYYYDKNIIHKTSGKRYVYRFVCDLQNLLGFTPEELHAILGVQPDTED
# Outline: as §1
# SPDEF = target: T9, SPDEF (Homo sapiens, UniProt O95238 1-335); details: protein: recombinant; tags: N-terminal GST; dsDNA, one strand shown
# T9 sequence: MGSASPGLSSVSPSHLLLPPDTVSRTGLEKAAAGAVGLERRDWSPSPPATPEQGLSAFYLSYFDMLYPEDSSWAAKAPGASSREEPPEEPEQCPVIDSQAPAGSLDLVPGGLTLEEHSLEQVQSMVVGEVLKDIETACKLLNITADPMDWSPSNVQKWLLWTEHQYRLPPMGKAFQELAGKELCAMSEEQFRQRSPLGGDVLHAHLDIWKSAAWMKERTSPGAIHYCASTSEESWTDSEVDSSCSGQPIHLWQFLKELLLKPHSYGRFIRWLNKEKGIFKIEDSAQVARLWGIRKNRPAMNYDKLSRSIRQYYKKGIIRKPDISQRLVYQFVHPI
# Outline: as §1
# ETV7 = target: T10, ETV7 (Homo sapiens, UniProt Q9Y603 1-341); details: protein: recombinant; tags: N-terminal GST; dsDNA, one strand shown
# T10 sequence: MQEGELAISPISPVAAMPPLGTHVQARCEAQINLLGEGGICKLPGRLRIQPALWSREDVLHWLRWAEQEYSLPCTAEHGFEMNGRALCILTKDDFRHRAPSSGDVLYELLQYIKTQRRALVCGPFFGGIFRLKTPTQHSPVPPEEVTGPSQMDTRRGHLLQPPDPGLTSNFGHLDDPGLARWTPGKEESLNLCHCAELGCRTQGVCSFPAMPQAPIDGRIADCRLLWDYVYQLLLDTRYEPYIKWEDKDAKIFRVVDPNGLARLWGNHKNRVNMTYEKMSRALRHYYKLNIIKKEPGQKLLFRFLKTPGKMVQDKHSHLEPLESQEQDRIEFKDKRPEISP
# Outline: as §1
# ELF5 = target: T11, ELF5 (Homo sapiens, UniProt Q9UKW6-2 1-255); details: protein: recombinant; tags: N-terminal GST; dsDNA, one strand shown
# T11 sequence: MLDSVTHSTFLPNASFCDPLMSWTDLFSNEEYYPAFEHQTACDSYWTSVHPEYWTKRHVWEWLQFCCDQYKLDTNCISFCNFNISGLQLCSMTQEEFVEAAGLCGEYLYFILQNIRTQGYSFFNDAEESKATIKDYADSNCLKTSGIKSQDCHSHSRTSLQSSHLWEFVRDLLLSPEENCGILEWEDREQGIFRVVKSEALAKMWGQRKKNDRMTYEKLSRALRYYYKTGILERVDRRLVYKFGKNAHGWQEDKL
# Outline: as §1
# ETV3 = target: T12, ETV3 (Homo sapiens, UniProt P41162-2 1-143); details: protein: recombinant; tags: N-terminal GST; dsDNA, one strand shown
# T12 sequence: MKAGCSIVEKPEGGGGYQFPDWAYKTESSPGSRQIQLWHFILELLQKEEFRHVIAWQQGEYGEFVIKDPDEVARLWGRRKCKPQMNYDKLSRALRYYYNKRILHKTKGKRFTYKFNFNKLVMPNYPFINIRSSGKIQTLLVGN
# Outline: as §1
# ETV6 = ETV6 (Homo sapiens, UniProt P41212 1-452); details: protein: recombinant; tags: N-terminal GST; dsDNA, one strand shown
# Outline: as §1
# Chain of ETV5 (P41161 whole entry): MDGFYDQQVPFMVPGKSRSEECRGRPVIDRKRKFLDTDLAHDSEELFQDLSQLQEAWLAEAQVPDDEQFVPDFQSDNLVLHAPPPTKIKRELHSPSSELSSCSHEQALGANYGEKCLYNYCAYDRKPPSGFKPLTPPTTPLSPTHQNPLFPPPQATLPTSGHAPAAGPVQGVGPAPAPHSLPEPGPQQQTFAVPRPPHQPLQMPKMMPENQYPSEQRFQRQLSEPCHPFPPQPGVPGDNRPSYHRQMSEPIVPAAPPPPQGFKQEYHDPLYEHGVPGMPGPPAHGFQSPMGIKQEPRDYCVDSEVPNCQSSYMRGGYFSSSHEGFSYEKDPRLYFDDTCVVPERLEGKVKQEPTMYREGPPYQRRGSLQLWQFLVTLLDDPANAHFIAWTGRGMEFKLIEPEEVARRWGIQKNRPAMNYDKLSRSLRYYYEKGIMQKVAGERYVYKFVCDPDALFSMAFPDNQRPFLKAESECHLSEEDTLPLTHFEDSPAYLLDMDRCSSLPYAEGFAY
# Chain of ETV1 (P50549 whole entry): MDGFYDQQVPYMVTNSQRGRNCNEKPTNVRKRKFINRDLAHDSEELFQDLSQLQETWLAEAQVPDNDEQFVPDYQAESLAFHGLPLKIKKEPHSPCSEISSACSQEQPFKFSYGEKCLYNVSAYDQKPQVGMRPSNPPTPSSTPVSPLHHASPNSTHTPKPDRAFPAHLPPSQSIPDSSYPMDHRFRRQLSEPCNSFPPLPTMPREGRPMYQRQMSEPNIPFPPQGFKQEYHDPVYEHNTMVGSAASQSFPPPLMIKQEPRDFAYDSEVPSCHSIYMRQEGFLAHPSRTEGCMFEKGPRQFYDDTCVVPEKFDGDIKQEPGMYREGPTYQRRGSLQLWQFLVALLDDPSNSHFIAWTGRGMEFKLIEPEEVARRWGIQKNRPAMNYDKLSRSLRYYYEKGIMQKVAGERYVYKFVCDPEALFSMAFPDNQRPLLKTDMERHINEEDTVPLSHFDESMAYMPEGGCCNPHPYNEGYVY
# Chain of CRX (O43186 whole entry): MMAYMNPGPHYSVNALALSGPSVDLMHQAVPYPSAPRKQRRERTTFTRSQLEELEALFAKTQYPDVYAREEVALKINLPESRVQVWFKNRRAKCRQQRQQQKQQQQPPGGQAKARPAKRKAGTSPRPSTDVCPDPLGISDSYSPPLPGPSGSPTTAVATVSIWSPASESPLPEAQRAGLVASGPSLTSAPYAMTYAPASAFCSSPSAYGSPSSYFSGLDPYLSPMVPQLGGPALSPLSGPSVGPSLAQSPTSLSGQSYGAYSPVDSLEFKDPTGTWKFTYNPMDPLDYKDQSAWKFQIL
# Chain of ELF4 (Q99607 whole entry): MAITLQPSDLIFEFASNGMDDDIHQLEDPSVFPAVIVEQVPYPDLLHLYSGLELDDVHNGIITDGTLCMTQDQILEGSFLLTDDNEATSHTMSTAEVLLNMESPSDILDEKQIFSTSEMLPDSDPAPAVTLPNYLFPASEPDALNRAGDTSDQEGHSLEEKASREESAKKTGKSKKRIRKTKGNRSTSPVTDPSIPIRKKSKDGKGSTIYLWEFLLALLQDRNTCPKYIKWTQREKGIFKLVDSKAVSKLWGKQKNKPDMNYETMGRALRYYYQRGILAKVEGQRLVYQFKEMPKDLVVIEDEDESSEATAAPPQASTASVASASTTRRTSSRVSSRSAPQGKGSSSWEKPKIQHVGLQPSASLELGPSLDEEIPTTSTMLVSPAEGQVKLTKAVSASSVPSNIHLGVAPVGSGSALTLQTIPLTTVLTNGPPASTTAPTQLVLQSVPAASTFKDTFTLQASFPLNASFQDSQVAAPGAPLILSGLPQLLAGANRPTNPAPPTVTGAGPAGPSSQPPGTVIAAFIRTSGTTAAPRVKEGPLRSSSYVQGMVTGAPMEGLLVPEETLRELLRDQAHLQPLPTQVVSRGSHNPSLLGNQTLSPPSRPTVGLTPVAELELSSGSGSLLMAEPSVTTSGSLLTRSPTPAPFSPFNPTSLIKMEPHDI
# Chain of ETV6 (P41212 whole entry): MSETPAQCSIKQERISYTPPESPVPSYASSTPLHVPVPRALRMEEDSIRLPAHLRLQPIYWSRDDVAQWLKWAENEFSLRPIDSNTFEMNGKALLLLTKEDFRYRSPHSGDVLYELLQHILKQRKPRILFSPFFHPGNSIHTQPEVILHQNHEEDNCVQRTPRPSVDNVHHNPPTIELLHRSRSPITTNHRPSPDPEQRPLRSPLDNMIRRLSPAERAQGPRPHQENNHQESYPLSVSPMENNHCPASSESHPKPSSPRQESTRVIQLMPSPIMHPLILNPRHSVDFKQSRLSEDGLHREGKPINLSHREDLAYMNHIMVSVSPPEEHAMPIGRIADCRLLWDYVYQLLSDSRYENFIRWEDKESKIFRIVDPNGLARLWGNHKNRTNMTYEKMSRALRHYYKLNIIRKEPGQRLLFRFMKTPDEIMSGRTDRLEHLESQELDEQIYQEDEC
# Chain of HSF1 (Q00613 whole entry): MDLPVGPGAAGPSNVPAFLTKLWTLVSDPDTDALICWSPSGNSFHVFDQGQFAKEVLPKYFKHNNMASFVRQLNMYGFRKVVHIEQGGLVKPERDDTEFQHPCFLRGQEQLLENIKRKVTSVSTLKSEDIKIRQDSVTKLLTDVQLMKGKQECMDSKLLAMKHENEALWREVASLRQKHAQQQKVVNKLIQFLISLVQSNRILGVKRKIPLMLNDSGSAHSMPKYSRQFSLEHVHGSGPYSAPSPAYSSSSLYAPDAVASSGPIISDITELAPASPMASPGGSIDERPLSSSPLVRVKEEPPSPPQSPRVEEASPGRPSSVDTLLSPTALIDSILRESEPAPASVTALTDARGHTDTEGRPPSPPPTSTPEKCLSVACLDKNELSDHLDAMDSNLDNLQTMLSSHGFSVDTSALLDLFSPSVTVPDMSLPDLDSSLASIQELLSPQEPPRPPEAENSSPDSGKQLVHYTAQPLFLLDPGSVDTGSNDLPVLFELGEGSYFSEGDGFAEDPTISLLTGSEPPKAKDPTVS
sequence,measurement,setting,value
AATCCT,binding signal,FEV,"1.32 fold enrichment (6-mer frequency, TF over GST control)"
same,binding signal,ETV5,"1.43 fold enrichment (6-mer frequency, TF over GST control)"
same,binding signal,HSF1,"2.25 fold enrichment (6-mer frequency, TF over GST control)"
same,binding signal,SPIC,"1.3 fold enrichment (6-mer frequency, TF over GST control)"
same,binding signal,ELF4,"1.27 fold enrichment (6-mer frequency, TF over GST control)"
same,binding signal,ELK4,"1.33 fold enrichment (6-mer frequency, TF over GST control)"
same,binding signal,ETV2,"1.34 fold enrichment (6-mer frequency, TF over GST control)"
same,binding signal,ELF3,"1.25 fold enrichment (6-mer frequency, TF over GST control)"
same,binding signal,CRX,"3.32 fold enrichment (6-mer frequency, TF over GST control)"
same,binding signal,ETV1,"1.35 fold enrichment (6-mer frequency, TF over GST control)"
same,binding signal,ERF,"1.21 fold enrichment (6-mer frequency, TF over GST control)"
same,binding signal,ETV3L,"1.24 fold enrichment (6-mer frequency, TF over GST control)"
same,binding signal,ETS2,"1.32 fold enrichment (6-mer frequency, TF over GST control)"
same,binding signal,SPDEF,"1.45 fold enrichment (6-mer frequency, TF over GST control)"
same,binding signal,ETV7,"1.41 fold enrichment (6-mer frequency, TF over GST control)"
same,binding signal,ELF5,"1.61 fold enrichment (6-mer frequency, TF over GST control)"
same,binding signal,ETV3,"1.37 fold enrichment (6-mer frequency, TF over GST control)"
same,binding signal,ETV6,"1.29 fold enrichment (6-mer frequency, TF over GST control)"
